According to PubChem BioAssay (NCI):
Compounds without any hit were thinned out: in the full panel of roughly 79,000, 15% have a hit. A number with no mark means an inactive call. The source made the active and inactive calls. Cut-off read from the data, not from the text of the source: active = growth inhibition above about 70%; inactive = the rest.

Assays:
[1] = NCI Yeast Anticancer Drug Screen. Data for the rad50 strain (AID 155);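 note: 0% = growth of vehicle-only cultures of the same strain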; settings: S. cerevisiae rad50 strain growth inhibition; at 50.0 µM; stronger effect = higher value
Summary of the method: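 Growth of the mutant yeast was measured after compound exposure and referenced to vehicle-treated cultures.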

[2] = NCI Yeast Anticancer Drug Screen. Data for the mec2-1 strain (AID 157); settings: S. cerevisiae mec2-1 strain, at 50.0 µM, stronger effect = higher value
Summary of the method: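 Strain: mec2-1 (DNA repair/cell cycle alteration). Compound exposure, then growth measured; inhibition expressed relative to vehicle.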

[3] = NCI Yeast Anticancer Drug Screen. Data for the sgs1 mgt1 strain (AID 161);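 note: 0% = growth of cultures given vehicle only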; settings: S. cerevisiae sgs1 mgt1 strain, at 50.0 µM, stronger effect = higher value
Summary of the method: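 Test agents were incubated with a DNA-repair-mutant yeast strain. Growth was then read and compared against vehicle-treated controls.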

[4] = NCI Yeast Anticancer Drug Screen. Data for the cln2 rad14 strain (AID 165);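 note: 0% = growth equal to vehicle treated cultures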; settings: S. cerevisiae cln2 rad14 strain, at 50.0 µM, stronger effect = higher value
Summary of the method: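 Compounds are applied to the cln2 rad14 yeast strain, and growth is then compared with that of vehicle-treated cultures to give inhibition.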

[5] = NCI Yeast Anticancer Drug Screen. Data for the bub3 strain (AID 167); settings: S. cerevisiae bub3 mutant strain, at 50.0 µM, stronger effect = higher value
Summary of the method: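 Whole-cell yeast assay. The mutant strain was incubated with compounds, and growth inhibition was determined by comparison with vehicle-treated cells.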

[6] = NCI Yeast Anticancer Drug Screen. Data for the mlh1 rad18 strain (AID 175); settings: S. cerevisiae mlh1 rad18 strain growth inhibition; at 50.0 µM; stronger effect = higher value
Summary of the method: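 Read-out is yeast growth inhibition, calculated against vehicle-only controls. The compound was applied to a strain engineered with DNA damage repair alterations.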

Structure (SMILES)	growth inhibition [1]	growth inhibition [2]	growth inhibition [3]	growth inhibition [4]	growth inhibition [5]	growth inhibition [6]
CCOC(=O)c1cc2c([N+](=O)[O-])cccc2[nH]1	18.4%	-5.9%	-2.2%	-35.5%	6.45%	13.7%
CC1OC(O)CC(NC(=O)C(F)(F)F)C1O (stereo not given)	3.6%	-4.35%	9.65%	-21.9%	-1.1%	-0.1%
CC1(C)C(=O)OC(n2ccc(=O)[nH]c2=O)C1=O (stereo not given)	7.15%	-11.2%	-7.75%	-43.9%	-10.8%	12.7%
O=C(c1ccccc1)c1c[nH]c(=O)[nH]c1=O	-17.1%	10.2%	-3%	-3.2%	0.4%	-26.9%
N#CC(C(=O)CCCC(=O)Nc1ccc(Cl)cc1Cl)c1ccccc1 (stereo not given)	-39%	-13.6%	-6.95%	13.2%	-16%	-28.1%
c1ccc(C(c2ccccc2)[n+]2ccccc2)cc1	4.5%	-1.3%	-6.1%	-11.2%	-5.5%	-6.25%
O=C(O)/C(Cc1ccc([N+](=O)[O-])cc1)=N\O	-4.2%	6.85%	-25.4%	-16.6%	17.4%	-2.8%
COC(=O)C(C)CN1CCCCC1 (stereo not given)	20.1%	6.2%	22.1%	-6.45%	31.9%	19.9%
Cn1c(=O)c2c(nc(Cc3ccccc3)n2CC(=O)O)n(C)c1=O	0.3%	-18.1%	-30.8%	-6.95%	-32.1%	-18.9%
c1ccc(N=NC(N=Nc2ccccc2)=P(c2ccccc2)(c2ccccc2)c2ccccc2)cc1	56.4%	98.7% (active)	53%	64.6%	46.7%	61.9%
Cc1ccc(S(=O)(=O)OCC2=C(COS(=O)(=O)c3ccc(C)cc3)C3c4ccccc4C2c2ccccc23)cc1	31.3%	5.35%	1.55%	-27.8%	-1.35%	4.8%
Cc1cc2nnn(C3CCCCO3)c2cc1C (stereo not given)	3.25%	-12.9%	-17.9%	-15.8%	12.8%	-31.7%
CC(=O)c1c(-c2ccc(Cl)cc2)c(-c2ccc(Cl)cc2)nn(CCN)c1=O	38.1%	15.2%	29.2%	24.6%	42.7%	93% (active)
NC(=O)NC(=O)OCC(F)(F)C(F)(F)C(F)(F)C(F)(F)C(F)(F)C(F)(F)C(F)(F)F	45.8%	9.9%	31.4%	15.6%	-0.45%	6.85%
C=CCNC(=S)NCc1ccc(Cl)cc1	21.3%	7.8%	22.7%	-46.6%	5.15%	12.1%
CCOC(=O)CNC(=O)C(Cc1ccccc1)NC(=O)c1ccccc1[N+](=O)[O-] (stereo not given)	22.8%	14.3%	16%	15.8%	-1.25%	15.8%
CCCCCCCCCCCCCCCC(=O)OCC1OC(OC2(COC(=O)CCCCCCCCCCCCCCC)OC(COC(=O)CCCCCCCCCCCCCCC)C(OC(=O)CCCCCCCCCCCCCCC)C2OC(=O)CCCCCCCCCCCCCCC)C(OC(=O)CCCCCCCCCCCCCCC)C(OC(=O)CCCCCCCCCCCCCCC)C1OC(=O)CCCCCCCCCCCCCCC (stereo not given)	-6.25%	-26%	-34.1%	-14.7%	-13.9%	-6%
CCN(CC)C(=O)COc1ccc(Cl)cc1	2.05%	-7.75%	-5.55%	-41.7%	-26.6%	-20.7%
COC(=S)SCSC(=S)OC	-12.2%	-27.3%	-2.5%	-14.9%	-6.45%	-27.9%
C1CCC(C2CCCC2)CC1	7.5%	-0.35%	-13%	-32.6%	-17.2%	4.15%

Structure (SMILES)	growth inhibition [1]	growth inhibition [2]	growth inhibition [3]	growth inhibition [4]	growth inhibition [5]	growth inhibition [6]
CCC1(C)N=C(N)Nc2nc3ccccc3n21 (stereo not given)	-9.95%	0.35%	-7.65%	-28.6%	0.4%	-18.2%
CC(C)Cc1cnc(CC(C)C)c(=O)[nH]1	-13.6%	-44.6%	-28.1%	10.8%	-40.2%	-25.9%
COc1ccc(Cc2c(O)ccc3ccccc23)cc1	98.6% (active)	99.4% (active)	99% (active)	95.8% (active)	98.3% (active)	99.2% (active)
CCOC(=O)C(=O)O	12.3%	-9.3%	-4.85%	-7.8%	-5.05%	-5.7%
CC(C)(CCC(=O)O)C(=O)O	-4.15%	-34.1%	-30.5%	4.95%	-32.9%	-2.9%
N#C/C(=C\c1c[nH]c2ccccc12)C(=O)c1ccc(O)c(O)c1	-6.55%	0.25%	-20.6%	18.1%	2.95%	-6.95%
Cc1ccc(S(=O)(=O)N2CCC(N)=N2)cc1	4.8%	-6.7%	-3.75%	-18.4%	0.45%	-4.85%
CS(=O)(=O)OCCn1cnc2nc(NC(=O)c3ccccc3)[nH]c(=O)c21	-13.1%	-20.6%	-12.7%	0.55%	-19.2%	-24.6%
CCOC1=CC(=O)C(=O)c2ccccc21	-1.05%	-10.2%	-5.8%	-17.7%	-0.55%	10.3%
COC1=C2CC(C)CC(OC)C(O)C(C)/C=C(\C)C(OC(N)=O)C(OC)/C=C\C=C(/C)C(=O)NC(=C(C=NC(C)(C)C)C1=O)C2=O (stereo not given)	9.15%	23.2%	23.2%	46.1%	6.4%	18.5%
Cc1cc2c(C(C)C)c(O)c(O)c(C=Nc3ccc(-c4ccccc4)cc3)c2c(O)c1-c1c(C)cc2c(C(C)C)c(O)c(O)c(C=Nc3ccc(-c4ccccc4)cc3)c2c1O	-24.2%	-10.4%	-24.2%	-15.2%	-8.5%	-7.4%
COc1ccc2c3c(ccc2c1)C1CC(=O)CC1CC3 (stereo not given)	30.6%	-11.2%	54.8%	12.2%	61%	14.7%
O=C(O)CCBr	8.1%	-10.1%	44.5%	0%	6.5%	43.8%
CCC(=O)Nc1cc(Cl)c(Cl)cc1C	-8.7%	-12.4%	-13.5%	-85.8%	-27.2%	-12%
COCCCN1C(=O)C2c3[nH]c4ccccc4c3C3CCC(C(C)(C)C)CC3C2C1=O (stereo not given)	34.9%	8.55%	21.9%	45.4%	35.1%	49.5%
Cc1ccccc1-n1c(=O)sc2c(=O)n(-c3ccccc3)c(=S)[nH]c21	-11.2%	-23.4%	6.9%	6.2%	0.6%	-18.9%
CC1CC(Cc2ccccc2CC2CC(C)OC2=O)C(=O)O1 (stereo not given)	6.95%	12.6%	-0.1%	10.8%	10.8%	22.9%
O/N=C1\CCCCC1C(NO)c1ccccc1 (stereo not given)	2.4%	-4.25%	-7.9%	-16.4%	-12.2%	9.35%
CC12CCC3c4ccc(O)cc4C(=O)CC3C1CCC2O (stereo not given)	-16.1%	7.6%	5.8%	-29.8%	-11.2%	-17.6%
COc1cccc(Oc2cccc[n+]2CC(C)=O)c1	-57.5%	-10.3%	3.75%	8.4%	0.3%	1.15%
